Active and inactive are the calls of the source. Calls come from the whole dose curve; as a rule, active = well fitted curve in the direction sought with a large enough effect; inconclusive = small, poorly fitted or top-dose-only effect, or effect the other way, or another doubt; inactive = no such curve, though single readings can be large or run the other way.
target: Pyruvate kinase PKLR (Homo sapiens) (UniProt P30613); experiment: Secondary Concentration-Response Assay for Activators of Human Liver Pyruvate Kinase: for Probe SAR; settings: purified hPK-L, ATP production, Kinase-Glo luminescence; series mostly up to 58.3 µM
Text: NIH Chemical Genomics Center [NCGC]
Matthew G. Vander Heiden, M.D., Ph.D. [Harvard Medical School, 77 Avenue Louis Pasteur, Boston, MA 02115]
Human pyruvate kinase liver (hPK-L) enzyme was supplied as a highly purified (>95% pure) preparation from Harvard Medical School and assayed for its ability to generate ATP from ADP using phosphoenolpyruvate (PEP) as a substrate. ATP generation was detected in a coupled reaction by luciferase-mediated luminescence, an ATP-dependent process. Pyruvate kinase substrates, PEP and ADP, were present in the assay at Km and approximately 10-fold below Km respectively. The enzyme was assayed at an intermediate level of activity to screen for both inhibitors and activators.
NCGC Assay Protocol Summary for L-isoform:
Three uL of substrate mix (at r.t.) in assay buffer (50 mM Imidazole pH7.2, 50 mM KCl, 7 mM MgCl2, 0.01% Tween 20, 0.05% BSA) was dispensed into white solid bottom 1,536 well microtiter plates so that the final concentrations of substrates in the assay were 0.1 mM ADP and 0.5 mM PEP. 23 nL of compound were delivered by a pin tool and 1 uL of enzyme mix (final concentration of 0.1 nM) in assay buffer (4 degree Celsius) was added. Plates were incubated at room temperature for 1 hour. Two uL of detection mix (Kinase-Glo, Promega; at 4 degree Celsius protected from light) was added and luminescence read by a ViewLux (Perkin Elmer) at 1 second exposure/plate. Data were normalized to the uninhibited (row 31). Additionally, a no enzyme and 5-fold enzyme control was dispensed in row 32, split equally between the two conditions.

Chain of Pyruvate kinase PKLR (Homo sapiens) (P30613 whole entry, looked up): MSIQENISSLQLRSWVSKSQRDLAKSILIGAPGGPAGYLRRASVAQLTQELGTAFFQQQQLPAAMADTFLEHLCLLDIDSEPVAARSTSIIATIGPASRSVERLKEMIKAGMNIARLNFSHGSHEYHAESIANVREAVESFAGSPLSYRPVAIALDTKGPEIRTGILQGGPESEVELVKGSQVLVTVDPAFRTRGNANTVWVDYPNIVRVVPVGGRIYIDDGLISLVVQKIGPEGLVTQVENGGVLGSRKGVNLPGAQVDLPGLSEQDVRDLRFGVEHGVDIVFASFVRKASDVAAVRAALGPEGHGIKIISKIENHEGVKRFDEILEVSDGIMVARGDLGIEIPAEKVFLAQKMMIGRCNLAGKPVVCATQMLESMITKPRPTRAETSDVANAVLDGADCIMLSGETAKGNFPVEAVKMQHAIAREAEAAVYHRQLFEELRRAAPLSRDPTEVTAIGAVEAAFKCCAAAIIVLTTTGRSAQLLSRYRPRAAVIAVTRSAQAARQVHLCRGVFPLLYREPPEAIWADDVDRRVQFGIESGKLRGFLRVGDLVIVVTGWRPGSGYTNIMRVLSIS

outcome, inactive:
O=C1c2ccccc2C(=O)N1C1CCCCC1
Cc1ccn2c(NCc3ccco3)c(-c3ccccc3)nc2c1
Cc1ccc(-c2nc3cnccn3c2Nc2ccc(C(C)C)cc2)o1
Cc1ccc(NS(=O)(=O)c2ccc3c(c2)CCO3)cc1C
Cc1ccc(NS(=O)(=O)c2ccc3c(c2)n(C)c(=O)n3C)cc1C
Cc1cccc(NS(=O)(=O)c2ccc3c(c2)CCC(=O)N3)c1
O=C1CCc2cc(S(=O)(=O)Nc3ccc4c(c3)CCC4)ccc2N1
Cc1ccc(NS(=O)(=O)c2cc3c(cc2N2CCC2)NC(=O)CC3)cc1C
Cc1ccc(NS(=O)(=O)c2ccc3c(c2)CCC(C)(C)O3)cc1C
Cc1ccc(NS(=O)(=O)c2cc3c(cc2F)NC(=O)CC3)cc1C
O=C1CCc2cc(S(=O)(=O)Nc3ccc4ncccc4c3)ccc2N1
O=C1CCc2cc(S(=O)(=O)Nc3cccc4ccccc34)ccc2N1
O=C1CCc2cc(S(=O)(=O)Nc3ccc(F)cc3)ccc2N1
COc1cccc(Cn2ncc3c4sc(SC)cc4n(C)c3c2=O)c1
O=C1CCc2cc(S(=O)(=O)Nc3cccc(F)c3)ccc2N1
O=C1CCc2cc(S(=O)(=O)Nc3ccccc3F)ccc2N1
O=C1CCc2cc(S(=O)(=O)Nc3ccncc3)ccc2N1
O=C1c2ccccc2C(=O)N1c1nccs1
Cc1ccc(NS(=O)(=O)c2ccc3c(c2)CCC(=O)N3)cc1
CC(=O)N1CCc2cc(S(=O)(=O)Nc3ccc(C)c(C)c3)ccc21
CC(=O)Nc1cccc(S(=O)(=O)Nc2ccc(C)c(C)c2)c1
Cc1ccc(NS(=O)(=O)c2cc3c(cc2N2CCCCC2)NC(=O)CC3)cc1C
O=C1c2ccccc2C(=O)N1c1noc2ccccc12
Nc1cc(S(=O)(=O)N2CCN(S(=O)(=O)c3ccc4c(c3)OCCO4)CC2)ccn1
Cc1ccc(NS(=O)(=O)c2cc3c(cc2Br)NC(=O)CO3)cc1C
Cc1ccc(NS(=O)(=O)c2ccc(Cl)cc2)cc1C
CC(=O)Nc1ccc(S(=O)(=O)Nc2ccc(C)c(C)c2)cc1
O=C1CCc2cc(S(=O)(=O)NCc3ccccc3)ccc2N1
CNc1cc2c(cc1S(=O)(=O)Nc1ccc(C)c(C)c1)CCC(=O)N2
Cc1ccccc1Nc1c(-c2ccccc2)nc2cccc(C)n12
O=C1c2ccccc2C(=O)N1c1cccc2ccncc12
O=C1CCc2cc(S(=O)(=O)Nc3ccccc3Cl)ccc2N1
Cc1ccc(Cl)cc1NS(=O)(=O)c1cc2c(cc1Cl)CCC(=O)N2
CC(=O)N1c2ccc(S(=O)(=O)Nc3ccc(C)c(C)c3)cc2CC1C (stereo not given)
Cc1ccc(NS(=O)(=O)c2cc3c(cc2C)OCC(=O)N3)cc1C
Cc1ccc(Nc2c(-c3ccsc3)nc3cccc(C)n23)cc1
CSc1cc2c(s1)c1cnn(Cc3cccc(O)c3)c(=O)c1n2C
Cc1ccc(C)c(OC2=NS(=O)(=O)c3ccccc32)c1
O=C1c2ccccc2C(=O)N1Cc1ccccc1
Cc1ccc(NS(=O)(=O)c2ccc3c(c2)CC(=O)N3C)cc1C
